S1P4 antagonist: human S1P4 receptor antagonism | O95977 | S1P4-expressing cells, antagonist mode, reporter read-out | inhibition, % at 4.98 µM | 220,000 tested, 0.26% active | AID 1510; in the data active means inhibition above about 29%;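 further: 0% = wells stimulated with agonist and 100% = vehicle wells without agonist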
Target sequence (O95977 whole entry, looked up): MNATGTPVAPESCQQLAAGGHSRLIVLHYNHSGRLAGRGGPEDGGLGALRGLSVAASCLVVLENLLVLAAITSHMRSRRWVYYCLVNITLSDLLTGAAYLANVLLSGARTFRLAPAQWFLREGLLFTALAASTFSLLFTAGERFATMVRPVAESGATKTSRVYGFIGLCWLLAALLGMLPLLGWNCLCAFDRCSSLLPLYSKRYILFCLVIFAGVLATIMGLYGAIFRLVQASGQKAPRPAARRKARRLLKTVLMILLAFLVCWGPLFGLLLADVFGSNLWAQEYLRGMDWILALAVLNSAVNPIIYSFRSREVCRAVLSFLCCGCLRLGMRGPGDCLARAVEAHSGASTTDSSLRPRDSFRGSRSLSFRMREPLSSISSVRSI
CHOP inhibitor: blocks CHOP induction under ER stress; CHO-K1 CHOP-promoter luciferase, tunicamycin-induced, 15-18 h; inhibition, % at 10 µM; 220,000 tested, 3.8% active;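 active means compounds that reduced the stress-induced luciferase reporter signal by more than about 70% of percent inhibition, limit read from the data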;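 further: 0% = tunicamycin plus vehicle and 100% = wells without tunicamycin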
Hsp70 act: Hsp70 transcriptional activation, primary screen | HeLa Hsp70 promoter luciferase reporter, luminescence; scaled: vehicle 0, proteasome-inhibitor control 100% | activation, % at 10 µM | 200,000 tested, 0.04% active | AID 1203;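 active means activation above the mean across all tested compounds plus 3 SD, cutoff set per campaign, cut at about 5.5% in these data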;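 further: 100% = MG132 at 30 µM as the positive control and 0% = DMSO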
S1P4 ag: activates the human S1P4 receptor; S1P4-expressing cell line, agonist reporter assay; activation, % at 4.98 µM; 220,000 tested, 0.35% active; AID 1509; in the data active means activation above about 11%;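 further: 0% = DMSO vehicle and 100% = reference agonist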
Active calls of the source: *; nt = no result given. The list is not random: actives were taken first. Their share in the collection is about 4.2%.

SMILES	S1P4 antagonist	CHOP inhibitor	Hsp70 act	S1P4 ag
C(=N\Nc1nc2ccccc2[nH]1)/c1ccc2ncccc2c1	5.6	0.9	nt	0.9
CCc1nnc(NC(=O)[C@@H](NC(=O)c2cccc(S(=O)(=O)N(CC)CC)c2)C(C)C)s1	2.8	82.5*	-0.2	0.0
CSc1ccccc1NC(=O)COc1ccc(Cl)cc1C	-11.2	83.0*	-0.2	0.7
CCOC(=O)c1ccccc1NC(=O)c1cncc(Br)c1	-20.0	72.9*	0.3	-0.5
COc1ccc(C2Nc3cccc4cccc(c34)N2)cc1	12.6	-90.9	-0.2	-0.1
C/C(CCC12CC3CC(CC(C3)C1)C2)=N\NC(N)=S	15.6	41.0	-0.6	-2.4
O=C(Cc1c[nH]c2ccccc12)N1CCc2ccccc21	0.1	-32.4	-0.1	0.5
CCCc1cc2c(cc1NC(=O)c1ccc(Br)cc1)OCO2	6.0	82.5*	-0.1	0.8
CCOC(=O)c1nn(-c2ccc(C)c(C)c2)c(=O)c2c(N)scc12	-6.1	92.4*	0.1	1.0
Cc1ccccc1NC(c1cccc(Cl)c1)c1nnnn1C1CCCCC1 (stereo unspecified)	-31.5	86.9*	0.3	1.1
C=CCCc1ccc(C#N)c(SCc2c(C(=O)OCC)c3cc(OC(C)=O)c(Br)cc3n2C)n1	-7.2	71.9*	-0.1	2.5
Cc1ccccc1-c1noc(-c2cccs2)n1	-8.7	89.5*	-0.1	-0.8
Cc1cccc(COCC(CC(C)C)N2CCN(C(=O)c3ccc(C(F)(F)F)cc3)CCC2=O)c1 (stereo unspecified)	18.5	43.5	0.0	-0.2
O=C1c2ccccc2C(=O)C12OC(c1ccccc1)C1(C(=O)c3ccccc3C1=O)C2c1ccc([N+](=O)[O-])cc1 (stereo unspecified)	-8.1	1.6	-0.3	-0.5
OCC1(Cc2ccccc2)CCCN(Cc2ccc(-c3ccco3)cc2)C1 (stereo unspecified)	1.3	13.5	0.1	1.3
COc1ccc(S(=O)(=O)Nc2cc(Sc3ncn[nH]3)c(O)c3ccccc23)cc1	4.2	18.1	-0.4	4.0
CCN(CC)c1ccc2cc(C(N)=O)c(=N)oc2c1	-11.6	-6.5	0.1	6.0
CCn1c(Cc2ccc(OC)cc2)nnc1SCC(=O)Nc1nc2ccccc2s1	-15.9	83.1*	-0.3	-0.5
Cc1cc(NC(=O)CSc2nc3ccccc3c(=O)n2Cc2ccccc2)no1	2.0	33.5	-0.4	-1.5
N#C/C(=C\c1cccnc1)c1ccc(Br)cc1	5.2	31.7	nt	1.3
O=C/C(=C\Nc1ccc(Cl)cn1)c1nc2cc(Cl)ccc2o1	3.6	75.0*	-0.1	-0.9
Cc1cc(C)nc(N(C#N)CCOc2ccc(Cl)cc2)n1	-18.0	2.6	-0.1	-1.6
CN1CCN(CCCNC(=O)C2CC(=O)N(C3CCCCC3)C2)CC1 (stereo unspecified)	-11.5	4.0	-0.3	-2.1
CN(NC(=O)Nc1ccccc1)c1cnn(C)c(=O)c1Cl	1.0	3.5	nt	1.1
Cc1cc(C)n2nc(C(=O)NCc3ccco3)cc2n1	-15.2	0.5	-0.1	0.8
SMILES	S1P4 antagonist	CHOP inhibitor	Hsp70 act	S1P4 ag
COc1ccc2nc(NC(=O)CSc3nc(C)cc(C)n3)sc2c1	1.2	-1.2	-0.1	1.6
CCOC(=O)c1ccc(-c2ccc(C3Nc4ccccc4C(=O)N3O)o2)cc1 (stereo unspecified)	-9.2	52.1	-0.3	-0.1
Cn1c(OCc2cccnc2)nc2c1c(=O)n(Cc1ccc(Br)cc1)c(=O)n2C	-26.9	25.1	-0.5	-0.4
Cc1cc(C(F)(F)F)c(C#N)c(N2CCOCC2)n1	0.2	22.5	-0.2	0.4
Cc1ccc(S(=O)(=O)NCCNC(=O)c2ccccc2)cc1	-2.8	7.1	0.0	-1.1
CCCc1[nH][nH]c(=O)c1C(c1ccc(Br)cc1)C(C#N)C#N (stereo unspecified)	-2.1	9.3	-0.3	-0.1
O=C1CC(c2ccco2)Cc2nc(NCC3CCCO3)ncc21 (stereo unspecified)	-15.4	81.7*	-0.4	2.4
FCCCOc1ccc(-c2nccc(-c3ccc(Cl)cc3)n2)cc1	-4.8	77.7*	0.1	-0.1
CCc1ccccc1S(=O)(=O)Cc1ccc(C(=O)NCc2cccs2)o1	0.8	-7.1	-0.1	1.0
O=C(NCCN1C(=O)S/C(=C\c2ccc(Cl)c(Cl)c2)C1=O)c1ccc2c(c1)C(=O)N(Cc1ccncc1)C2=O	-9.3	88.1*	-0.4	0.2
OCC#CCSc1nnc(-c2ccncc2)o1	-16.1	19.3	-0.2	0.9
CN(C(=O)c1ccc2c(c1)C(=O)N(CCC1=CCCCC1)C2=O)C1CCCCC1	-9.8	99.2*	-0.2	0.5
O=S(=O)(Nc1ccc(N=Nc2ccccc2)cc1)c1ccccc1	-17.9	95.2*	-0.4	1.9
COc1ccccc1C(=O)Oc1cc(N)n(S(=O)(=O)c2ccc(C)cc2)n1	-6.3	78.5*	0.2	1.2
Cc1ccc(C2=NOC(=O)/C2=C\C=C\c2ccccc2)cc1	0.6	89.6*	-0.4	-0.4
Oc1ccc(-c2nccc(-c3cccs3)n2)cc1	-8.4	58.0	0.1	-1.0
CCOc1ccc(Br)cc1C(=O)Nc1ccc(C(=O)NCC(C)C)cc1	3.3	82.6*	-0.4	-0.9
COc1cccc(NS(=O)(=O)c2cc(C)sc2C)c1	1.0	75.5*	-0.3	-2.2
CC(=O)c1cc2c(cc1NC(=O)CN1CCCCCCC1)OCO2	-11.8	85.1*	-0.1	-0.4
C=C(C)c1cccc(C(C)(C)NC(=O)N(Cc2ccccc2)Cc2ccco2)c1	5.8	82.8*	-0.4	2.1
CC(Oc1ccc(Cl)cc1Cl)C(=O)Nc1ccc2oc(-c3ccncc3)nc2c1 (stereo unspecified)	5.4	73.8*	-0.2	-0.4
O=C(Cn1nnc(-c2ccccc2Cl)n1)N/N=C/c1ccc(-c2cccc(Cl)c2)o1	-0.3	74.1*	-0.3	0.2
CCOC(=O)c1c(NC(=O)CN2CCCc3ccccc32)sc(C)c1C	-9.4	52.4	-0.1	-0.3
CCCOc1ccc(C(=O)NCc2ccco2)cc1	4.3	-2.3	-0.1	1.3
CCCCCCSc1nnc(-c2cnn(-c3ccccc3)c2-n2cccc2)n1C	-5.0	84.2*	-0.4	2.2
SMILES	S1P4 antagonist	CHOP inhibitor	Hsp70 act	S1P4 ag
Cc1ccccc1-c1nc(CS(=O)(=O)CC(=O)Nc2cc(F)ccc2F)c(C)o1	-8.3	77.9*	-0.2	-0.6
COc1ccccc1C(=O)NC(=O)OCCn1c(C)cnc1[N+](=O)[O-]	-8.6	8.8	0.6	0.0
CCOC(=O)N1CCC(Nc2c(OCC)c(=O)c2=O)CC1	-11.8	4.3	-0.1	1.0
Oc1ccc(Br)cc1-c1cc(-c2ccccc2)n[nH]1	7.8	-5.1	-0.1	-0.1
N#C/C(=C/c1ccc(N2CCOCC2)o1)c1nc2ccccc2[nH]1	3.0	7.3	-0.4	-0.2
CCOC(=O)c1ccccc1NC(=O)COc1ccccc1	-28.5	84.5*	-0.2	-1.7
CCOC(=O)c1[nH]c(C)c(C(=O)Nc2cc(OC)ccc2OC)c1C	-17.6	nt	0.0	0.2
O=C(Oc1ccc(/C=N/Nc2ccccc2)cc1)c1ccccc1	8.4	5.5	0.5	-0.4
CSc1nnc(Cc2sc(-c3ccccc3)nc2-c2ccccc2)o1	0.5	82.9*	0.0	1.0

Source: PubChem
